From ChEMBL document CHEMBL3433997, “St. Jude Leishmania screening dataset” (2016) come the findings set out here.

Structures are written as SMILES.

Type in all cases: functional
Experiment [1] concerns the target Solute carrier family 2, facilitated glucose transporter member 1 (Homo sapiens) (UniProt P11166). In words: ST_JUDE_LEISH: Cytotoxicity at 2uM final concentration against transgenic Leishmania Mexicana promastigotes LmGLUT1 that are glucose transport deficient and complemented with the human glucose transporter GLUT1. Activity is measured by DNA content using SYBR green in vitro.

Experiment [2] concerns the target Hexose transporter 1 (Plasmodium falciparum) (UniProt O97467). Put plainly: ST_JUDE_LEISH: Cytotoxicity at 2uM final concentration against transgenic Leishmania Mexicana promastigotes LmPfHT that are glucose transport deficient and complemented with the Plasmodium falciparum hexose transporter. Activity is measured by DNA content using SYBR green in vitro.
Experiment [3] deals with Glucose transporter (Leishmania mexicana) (UniProt O61059). Put plainly: ST_JUDE_LEISH: Cytotoxicity at 2uM final concentration against transgenic Leishmania Mexicana promastigotes LmGT2 that are glucose transport deficient and complemented with the L. Mexicana glucose transporter 2. Activity is measured by DNA content using SYBR green in vitro.

Chain of Solute carrier family 2, facilitated glucose transporter member 1 (Homo sapiens) (P11166 whole entry): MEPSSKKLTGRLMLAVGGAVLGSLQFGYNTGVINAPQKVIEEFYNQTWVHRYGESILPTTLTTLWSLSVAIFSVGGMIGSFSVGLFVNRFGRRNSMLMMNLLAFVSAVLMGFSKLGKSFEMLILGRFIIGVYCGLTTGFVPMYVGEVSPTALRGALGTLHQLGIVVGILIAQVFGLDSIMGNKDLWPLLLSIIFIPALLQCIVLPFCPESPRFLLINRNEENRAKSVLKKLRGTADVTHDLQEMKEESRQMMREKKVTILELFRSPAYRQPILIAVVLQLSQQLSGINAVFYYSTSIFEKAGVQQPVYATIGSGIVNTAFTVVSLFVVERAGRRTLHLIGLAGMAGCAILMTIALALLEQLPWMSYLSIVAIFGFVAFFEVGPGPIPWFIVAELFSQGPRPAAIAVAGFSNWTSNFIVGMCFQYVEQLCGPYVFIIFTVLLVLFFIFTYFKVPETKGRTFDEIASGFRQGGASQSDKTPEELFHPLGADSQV

As usually defined, the inhibition is the drop in the measured response relative to a control, in per cent. In the case of `CCCCC(=O)NC(c1cccs1)c1cc(Cl)c2cccnc2c1O` (stereo not drawn), the inhibition in experiment [1] came out at 8.63%; in experiment [2], 8.32%; in experiment [3] it was 5.17%.
Taken in the same sequence, the figures for `Cc1ccc(Nc2nc(NN=Cc3ccc(-c4ccc([N+](=O)[O-])cc4)o3)nc(N3CCOCC3)n2)cc1Cl` were -1.18%, -1.96% and -0.54%.
Taken in the same sequence, the figures for `CN1CCC(NCc2cccc(-c3cccc(S(=O)(=O)NCc4ccccc4)c3)c2)CC1` were 4.86%, -2.65% and 2.47%.
On to `CC(C)NCc1cccc(-c2ccc(NS(=O)(=O)c3cccc4cccnc34)cc2)c1`, for which the inhibition in experiment [1] was 13.8%; in experiment [2], 8.78%; in experiment [3], -2.82%.
Turning to `CCNc1cc(C(=O)N[C@@H](Cc2ccccc2)[C@H](O)CNC(C)(C)Cc2cccc(OC)c2)cc(N2CCCC2=O)c1`, the inhibition in experiment [1] is -2.08%; in experiment [2], -1.02%; in experiment [3], -0.38%.
As for `O=C(N[C@H]1CCN(Cc2ccc(OCCN3CCNCC3)c(Cl)c2)C1)c1ccc(Cl)c(Cl)c1`, the values for the inhibition in experiment [1], in experiment [2] and in experiment [3] were -1.27%, -3.15% and -2.23%, respectively.
For the compound `O=C(Nc1ccc(Br)cc1)c1cc(Br)ccc1NS(=O)(=O)c1ccc(C(F)(F)F)cc1`, the values for the inhibition in experiment [1], in experiment [2] and in experiment [3] were 0.82%, 0.98% and 0.46%, respectively.
Turning to `O=C(NCCCCNCC(Cc1cccc(O)c1)c1ccccc1)c1ccc(NC(=O)c2ccc(Cl)cc2)cc1` (stereo not drawn), the inhibition is -0.19% in experiment [1], -3.38% in experiment [2] and -1.18% in experiment [3].
Take `CCOP(=O)(OCC)c1ccc(OC)c(-c2ccc[nH]2)c1`: the inhibition in experiment [1] was 4.52%; in experiment [2] it was 2.22%; in experiment [3], 1.77%.
For `Fc1cc(Cl)ccc1Nc1ccnc2cc(-c3ccc(CNCCN4CCOCC4)o3)ccc12`, the inhibition in experiment [1] is 1.58%; in experiment [2], 1.07%; in experiment [3], 0.9%.
Taken in the same sequence, the figures for `CCc1cc2c3c(N)nc(N)nc3ccc2n1C(C)(C)C` were 96%, 94.4% and 78.4%.
With `Cc1cc(N2CCCCC2)nc2ccc(NC(=O)c3cc(=O)c4ccccc4o3)cc12`, the inhibition was 5.94% in experiment [1], 7.2% in experiment [2] and 0.66% in experiment [3].
On the same counts, the results for `CC(C)(C)CCOC(=O)N1CCc2c(cc(O)c(O)c2Cl)C(c2ccc(O)cc2)C1` (stereo not drawn) are -1.94%, 0.65% and 14%.
Taken in the same sequence, the figures for `c1cc(CN2CCCCC2)cc(-c2ccc(-c3nc4ccccc4[nH]3)s2)c1` were 4.86%, 1.16% and -0.82%.
Taken in the same sequence, the figures for `O=C(/C=C/c1ccc(Cl)c(Cl)c1)N1CCC(CN2CCC(c3nc4ccccc4n3CCCO)CC2)CC1` were 4.72%, 4.22% and 5.85%.
Regarding `Cc1nnc2c(NC(=O)NC3CCCC3)cc3cc(-c4ccc(CN5CCCCC5)cc4)ccc3n12`, the results for the inhibition in experiment [1], in experiment [2] and in experiment [3] were 1.79%, 1.94% and 0.13%, respectively.
On the same counts, the results for `COc1ccc(NC(=O)[C@H](Cc2ccccc2)Nc2cc(C)nc(NCCc3cccs3)n2)cc1` are 2.27%, 2.32% and -0.24%.
Taken in the same sequence, the figures for `CC(C)Sc1nncc(-c2cnnc(SC(C)C)n2)n1` were -0.53%, -0.11% and 0.07%.
Regarding `COc1ccc(CNCCCCCCNCCc2ccc(Cl)cc2)cc1OC`, the values for the inhibition in experiment [1], in experiment [2] and in experiment [3] were 1.25%, 1.81% and 3.24%, respectively.
On the same counts, the results for `Cc1cc(F)ccc1C1CCN(CCCCNC(=O)c2ccc(NC(=O)c3ccc(Cl)cc3)cc2)CC1` are 1.66%, 0.36% and 0.87%.
For the compound `COc1cc(Nc2nccc(-c3c(-c4cccc(NC(=O)c5c(F)cccc5F)c4)nn4ccccc34)n2)cc(OC)c1OC`, the inhibition in experiment [1] came to 20.8%; in experiment [2], 24.9%; in experiment [3] it was 8.03%.
On the same counts, the results for `CCc1ccc(CN2CCC(CNC(=O)c3cc(-c4cccc(F)c4)cs3)C2)cc1` (stereo not drawn) are -0.39%, 1.94% and 1.42%.
Regarding `COc1cc2nc(Nc3ccc4c(c3)OCCO4)nc(N)c2cc1OC`, the inhibition in experiment [1] was -0.32%; in experiment [2], -0.78%; in experiment [3], 1.75%.
On the same counts, the results for `COc1cccc(C(=O)NCc2cccs2)c1OCc1ccccc1` are 1.77%, 0.89% and 1.15%.
With `CN(CCN1CCC(c2c[nH]c3ccccc23)CC1)c1ccc(-c2nc3cc(Cl)c(Cl)cc3[nH]2)cc1`, the results for the inhibition in experiment [1], in experiment [2] and in experiment [3] were 2.04%, 0.16% and 0.74%, respectively.
On to `O=C(NCCCNc1ccnc2cc(Cl)ccc12)c1ccccc1F`, for which the inhibition in experiment [1] came out at 4.12%; in experiment [2], 3.35%; in experiment [3] it was 4.23%.
On the same counts, the results for `CN(C)CCNC(=O)c1cc2c(-c3ccc(Cl)cc3)nn(C)c2s1` are 2.62%, 2.13% and 1.3%.
On to `O=C(NC1CCCCC1)N(Cc1cccc(-c2ccc(CNCCc3ccccc3)cc2)c1)C1CCN(Cc2ccccc2)CC1`, for which the inhibition in experiment [1] is 6.68%; in experiment [2] it was 6.86%; in experiment [3], 4.45%.
Regarding `CC(C)(C)c1cc(C(=O)Nc2ccc(C(=N)N)cc2)c(O)c(C(C)(C)C)c1`, the inhibition in experiment [1] was -0.84%; in experiment [2], 3.05%; in experiment [3], 1.59%.
Taken in the same sequence, the figures for `COc1ccc(-c2nonc2NC(=O)c2ccc(OC(C)C)cc2)cc1OC` were 0.75%, 3.06% and 3.04%.
Take `Cc1[nH]c(C)c(-c2ccc(Oc3ccc(Cl)cc3)cc2)c(=O)c1Br`: the inhibition was -0.61% in experiment [1], 0.25% in experiment [2] and -0.13% in experiment [3].
Taken in the same sequence, the figures for `N=C(N)NC(=O)Nc1cc(F)c(Cl)c(Br)c1` were 3.49%, 4.05% and -2.83%.
On to `COc1ccc(-c2cc(C(F)(F)F)n3ncc(C(=O)Nc4cc(C)ccc4O)c3n2)cc1OC`, for which the results for the inhibition in experiment [1], in experiment [2] and in experiment [3] were 4.34%, 2.45% and 0.56%, respectively.
In the case of `O=C(O[C@H]1CN[C@H](C#Cc2cc3ncnc(Nc4ccc5c(ccn5S(=O)(=O)c5cccs5)c4)c3s2)C1)N1CCOCC1`, the inhibition turned out to be 9.76% in experiment [1], 13.6% in experiment [2] and 10.6% in experiment [3].
For the compound `COc1cccc2cc(C(=O)N[C@@H](CC(C)C)C(=O)N[C@H](C=NNC(=O)OC(C)(C)C)Cc3ccccc3)oc12`, the inhibition in experiment [1] worked out at 7.26%; in experiment [2], 6.28%; in experiment [3] it was 4.09%.
As for `Cc1cc(OCCCN2CCCCC2)ccc1NC(=O)COc1ccc(Cl)cc1C(=O)c1cc(C#N)cc(C(F)(F)F)c1`, the inhibition in experiment [1] was found to be 4.63%; in experiment [2] it was 3.53%; in experiment [3] it was 0.43%.
